# Screens: PubChem BioAssay, several laboratories
# Most compounds without a hit are left out; they make up all but 3.2% or so of the library.
# TMEM16A act = activators or potentiators of mouse TMEM16A chloride channel; Q8BHY3; HEK293 TMEM16A/YFP-H148Q/I152L, iodide quench fluorescence; stronger effect = lower value; B-score at 10 µM; actives 0.3% (n = 340,000); AID 623877;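 active = fluorescence-ratio B-score plate-corrected deviation score at least 3 library SD below zero, with starting fluorescence score within 5 deviations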;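 also: channel opened by trigger with iodide after compound preincubation; score built on the fluorescence ratio of max minus min over baseline; more negative score means more quench and so TMEM16A activation or potentiation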
# Target sequence (Q8BHY3 whole entry, looked up): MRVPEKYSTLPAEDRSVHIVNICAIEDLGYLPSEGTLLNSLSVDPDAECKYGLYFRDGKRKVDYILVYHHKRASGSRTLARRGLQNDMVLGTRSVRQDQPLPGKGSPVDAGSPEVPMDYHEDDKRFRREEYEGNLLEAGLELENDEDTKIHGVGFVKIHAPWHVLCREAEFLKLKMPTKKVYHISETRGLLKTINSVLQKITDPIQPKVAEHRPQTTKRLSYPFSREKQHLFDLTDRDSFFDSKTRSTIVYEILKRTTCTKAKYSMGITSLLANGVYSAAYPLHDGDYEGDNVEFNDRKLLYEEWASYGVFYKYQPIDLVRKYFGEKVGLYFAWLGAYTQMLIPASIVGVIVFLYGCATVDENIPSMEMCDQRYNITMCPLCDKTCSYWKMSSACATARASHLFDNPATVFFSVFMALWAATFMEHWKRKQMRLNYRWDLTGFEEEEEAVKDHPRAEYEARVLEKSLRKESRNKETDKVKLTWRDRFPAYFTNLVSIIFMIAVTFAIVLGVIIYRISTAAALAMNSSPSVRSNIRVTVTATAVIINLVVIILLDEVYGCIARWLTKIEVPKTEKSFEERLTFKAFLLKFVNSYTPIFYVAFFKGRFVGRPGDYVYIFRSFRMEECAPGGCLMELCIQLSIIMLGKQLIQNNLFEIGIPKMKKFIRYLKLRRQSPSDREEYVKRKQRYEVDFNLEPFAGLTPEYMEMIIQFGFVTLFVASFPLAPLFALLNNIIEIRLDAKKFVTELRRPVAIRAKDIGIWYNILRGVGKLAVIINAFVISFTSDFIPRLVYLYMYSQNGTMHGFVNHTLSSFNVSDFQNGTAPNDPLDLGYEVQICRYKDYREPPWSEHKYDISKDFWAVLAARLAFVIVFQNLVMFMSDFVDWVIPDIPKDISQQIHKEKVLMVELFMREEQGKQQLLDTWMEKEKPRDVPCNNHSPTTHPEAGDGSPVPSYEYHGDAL
# Kir21 inh = inhibitors of mouse Kir2.1 inward-rectifier potassium channel; actives 0.85% (n = 310,000); HEK293-Kir2.1, FluxOR thallium flux fluorescence; stronger effect = lower value; B-score at 10 µM; P35561;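 active = fluorescence ratio B-score at or below minus 3 SD of library scores, with starting-brightness B-score within 2 SD, cut at about -4.2 in these data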;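 also: channel flux triggered by added potassium and thallium sulfate stimulus; B-score of peak minus minimum fluorescence over baseline after thallium stimulus; more negative B-score means stronger Kir2.1 block with less thallium influx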
# CHT allo act = allosterically activates the human high affinity choline transporter; Q9GZV3; CHT-expressing cells, membrane potential dye, choline EC20; stronger effect = higher value; LV-AA mutant CHT in HEK293 cells; B-score at 10 µM; actives 0.49% (n = 310,000); AID 488977;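 active = initial fluorescence not abnormally high and integrated response B-score, plate-corrected, over 3 SD above library mean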
# ANO1 block = inhibitors of mouse TMEM16A calcium-activated chloride channel; Q8BHY3; HEK293 TMEM16A/YFP iodide influx fluorescence, ionomycin; normalized B-score (activity score, 25-100; higher = stronger inhibition) at 10 µM; actives 1.2% (n = 310,000);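 active = ratio plate-corrected score three or more library SD toward inhibition, starting fluorescence score within five deviations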;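 also: score derived from kinetic fluorescence span divided by baseline fluorescence per well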
# Rce1 inh = blocks yeast Ras-converting enzyme | Q03530 | yeast membranes, quenched prenylated peptide cleavage fluorescence | calls only | actives 0.27% (n = 290,000) | AID 2563;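 active = fall in fluorescence gain of 50% or more versus controls, with final raw signal at or below 3038400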;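 also: plate controls were neutral control wells for no effect and wells lacking membranes for full effect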
# CHT inh = human CHT choline transport inhibition; CHT-expressing cells, membrane potential dye, choline response; stronger effect = lower value; B-score at 10 µM; actives 0.86% (n = 310,000);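 active = B-score over 3 SD under the library average, and starting fluorescence ratio not unusually high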;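 also: choline stimulus applied at its EC90 after an EC20 pre-addition; B-score computed on integrated fluorescence ratio after choline addition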
# CHT inh conf = human CHT inhibition, confirmatory screen; shares compounds with CHT inh; CHT-expressing cells, choline membrane potential dye; LV-to-AA substituted CHT, HEK293 cells; CHT activity remaining % of control (stronger effect = lower value), % at 10 µM; actives 70% (n = 2,400);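 active = choline transporter activity left, mean of duplicates at 10 µM, below buffer-only control mean minus 3 SD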;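 also: depolarization triggered by choline at its EC90 following an EC20 pre-addition; 0% = hemicholinium-3 full block and 100% = buffer-only control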
# HEK293 CHT ctr = activity in parental HEK293 cells lacking CHT | shares compounds with CHT inh | membrane potential dye, choline response; active = decrease or increase beyond buffer ±3SD | membrane potential ratio readout (active if shifted either direction beyond buffer ±3SD; no single direction) at 10 µM | actives 4% (n = 2,400) | AID 493222;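 also: parental cells lack the transporter so any hit is non-specific; ratio is peak minus trough fluorescence over baseline after EC90 choline challenge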
# Active calls of the source: *; i = inactive; x = not tested or not shown.
SMILES,TMEM16A act,Kir21 inh,CHT allo act,ANO1 block,Rce1 inh,CHT inh,CHT inh conf,HEK293 CHT ctr
CCOC(=O)c1cnc2c(C)cc(Cl)cc2c1N1CCN(C)CC1,i,1.7,i,i,i,-6.4*,34%*,i
CC12CCC(C(=O)NNc3ccc([N+](=O)[O-])cc3)(OC1=O)C2(C)C (stereo not drawn),i,-0.54,i,i,i,-10*,i,i
NC1=NC2(CCCCCC2)n2c(nc3ccccc32)N1,i,-0.35,i,i,i,-5.5*,15%*,i
Cc1cccc(-c2ncc(CN3CCN(CCC(C)C)C(CCO)C3)cn2)c1 (stereo not drawn),i,-0.99,i,i,i,-5.8*,i,i
CN(C)C(CNC(=O)c1c(F)cccc1Cl)c1ccco1 (stereo not drawn),i,0.28,i,i,i,i,x,x
Cc1cc(OC(C)C(=O)NC2CCN(Cc3ccccc3)CC2)c2c(C)cc(=O)oc2c1 (stereo not drawn),i,-0.09,i,i,i,i,x,x
O=C(NNC(=S)Nc1ccccc1)C1CCCCC1,i,0.21,i,i,i,i,x,x
COc1ccc(OCC(O)CN2CCc3ccccc3C2)cc1 (stereo not drawn),i,2.3,i,i,i,i,x,x
C[C@H](NC(=O)[C@H](Cc1ccccc1)n1c(=O)[nH]c2ccccc2c1=O)C(=O)N1CCC(C(=O)O)CC1,i,1.2,i,i,i,i,x,x
O=C(Nc1ccc2c(c1)OCCO2)c1ccc(S(=O)(=O)N2CCCCC2)cc1,i,-1.1,i,i,i,-6.1*,i,i
CN(Cc1ccccc1)c1ccc(C(CC(N)=O)NC(=O)c2ccc(Br)cc2)cc1[N+](=O)[O-] (stereo not drawn),i,0.19,i,25*,i,-6.5*,70%*,i
CCOC(=O)c1cc2c(=O)n3ccccc3nc2n(C(C)C)c1=NC(=O)c1ccco1,i,0.34,i,i,i,i,x,x
Cc1ccc(OCCSCc2nc3ccccc3[nH]2)cc1,i,-0.3,i,i,i,-5.5*,i,i
O=C(Nc1ccc(OC(F)(F)F)cc1)c1ccc(S(=O)(=O)N2CCOCC2)o1,i,1.8,i,i,i,i,x,x
CCN(C(=O)c1cc2c(=O)n3ccccc3nc2n1CCCOC)C1CCCCC1,i,-0.99,i,i,i,-5*,45%*,i
CN1CCN(c2ccc([N+](=O)[O-])cc2C(=O)c2ccc(Cl)cc2)CC1,i,-0.28,i,i,i,-5*,68%*,i
COc1ccc(-c2nc(CSCC(=O)NC3CCN(Cc4ccccc4)CC3)c(C)o2)cc1OC,i,1.1,i,i,i,i,x,x
Cn1nc(-c2ccccc2)c2nc3ccccc3nc21,i,-1.1,i,i,i,-6.3*,i,-9.9*
N=C1C(c2ccccc2)=C(O)CN1c1cccc(O)c1,i,-0.95,i,i,i,-6.6*,i,i
Cc1cccc(NC(=O)/C(C#N)=C\c2ccc(C(=O)O)cc2)c1,i,0.76,i,i,i,-6.6*,i,i
Cc1cccc(Nc2c([N+](=O)[O-])cc(C(=O)N3CC(=O)Nc4ccccc43)cc2[N+](=O)[O-])c1,i,0.88,i,i,i,i,x,x
Cc1ccccc1CC1SC(N)=NC1=O (stereo not drawn),i,0.92,i,i,i,i,x,x
Cc1ccc(S(=O)(=O)NCCC(=O)OCC(=O)N2CCCC2=O)cc1C,i,0.73,i,i,i,i,x,x
O=C(/C=C/c1ccccc1)N1CCC(Cc2ccccc2)CC1,i,-0.06,i,i,i,-5.3*,i,i
